Test results reported in PubChem BioAssay (Tox21).
Several values for one entry are separate records, joined by “and”; a condition that tells them apart may be missing. Equal entries are not always repeated. Inconclusive results are not listed. Some structures have more than one record in an assay (separate samples or runs), and their calls can disagree. Activity calls are given as the source filed them. Unless noted, calls follow the shape of the dose curve; as a rule, active = well fitted curve in the direction sought with a large enough effect in the repeat runs; inconclusive = weak or mixed curves; inactive = no such curve, though single readings can be large; an effect the other way counts as inactive or inconclusive.

Key:
[1] = molecular target: Aryl hydrocarbon receptor (Homo sapiens) (UniProt P35869); assay: qHTS assay to identify small molecule that activate the aryl hydrocarbon receptor (AhR) signaling pathway (AID 743085); settings: HepG2 AhR-luc (HG2L7.5c1), luciferase, 24 h; series mostly up to 70.3 µM; also: nearly all actives have a fitted effect of over 15% in size; also: potency is read from the fitted curve at half-maximal effect;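 as to activation: HG2L7.5c1 human HepG2 liver cells with stably integrated DRE-driven firefly reporter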
Outline: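 Luminescence read-out: ONE-Glo reagent, 30 min at room temperature, in HG2L7.5c1 HepG2 reporter cells treated 24 h at 37C. Viability was measured beforehand by CellTiter-Fluor fluorescence after 30 min at 37C.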

[2] = qHTS assay to identify small molecule that activate the aryl hydrocarbon receptor (AhR) signaling pathway - cell viability counter screen (AID 743086); settings: HepG2-AhR-luc viability, CellTiter-Fluor, 24 h; series mostly up to 70.3 µM;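 also: HepG2 liver cells carrying the AhR DRE luciferase reporter; nearly all actives have a fitted effect of over 45% in size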
Outline: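 HepG2-AhR-luc (HG2L7.5c1) cells, 4000/well, treated 24 h at 37 C with compound; viability measured as CellTiter-Fluor fluorescence after 30 min in the same wells as the luciferase read.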

[3] = qHTS assay to identify small molecule antagonists of the peroxisome proliferator-activated receptor gamma (PPARg) signaling pathway - cell viability counter screen (AID 743194); settings: PPARg-bla HEK293H viability, CellTiter-Glo luminescence, 17 h; Potency: co-treated with 50 nM rosiglitazone unless noted; series mostly up to 62.6 µM; also: nearly all actives have a fitted effect of over 55% in size; also: potency is read from the fitted curve at half-maximal effect
Outline: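 Cytotoxicity counter screen in PPARg-bla HEK293H cells, same wells as reporter assay. Compounds plus 50 nM rosiglitazone (final) for 17 h at 37 C, then viability read by CellTiter-Glo luminescence.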

[4] = qHTS assay for small molecule agonists of the antioxidant response element (ARE) signaling pathway (AID 743202; active = well fitted activation curve with a large enough effect in the signal ratio in the repeat runs, not every such curve was filed as active; the % refers to the signal ratio); settings: HepG2 ARE-bla reporter, beta-lactamase FRET, 16 h; series mostly up to 73.3 µM
Outline: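 Agonist mode reporter screen: HepG2 cells with ARE-controlled beta-lactamase are incubated with test compounds for 16 h at 37 C, and beta-lactamase activity is measured as fluorescence of cleaved B/G FRET substrate.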

[5] = qHTS assay for small molecule agonists of the antioxidant response element (ARE) signaling pathway - cell viability counter screen (AID 743203; calls by dose curve; also: nearly all actives have a fitted effect of over 55% in size; also: potency is read from the fitted curve at half-maximal effect); settings: ARE-bla HepG2 viability, CellTiter-Glo luminescence, 16 h; series mostly up to 73.3 µM
Outline: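 ARE-bla HepG2 cells were plated, rested 5 h at 37C/5% CO2, then exposed to compounds in DMSO for 16 h. Viability was read as CellTiter-Glo luminescence after 30 min at room temperature, in the same wells as the ARE screen.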

[6] = qHTS assay for small molecule activators of the heat shock response signaling pathway - cell viability counter screen (AID 743209); settings: HSE-bla HeLa viability, CellTiter-Glo luminescence, 5 h; series mostly up to 62.6 µM; also: nearly all actives have a fitted effect of over 50% in size; also: potency is read from the fitted curve at half-maximal effect
Outline: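 HSE-bla HeLa cells plated overnight, then exposed to Tox21 compounds (23 nL in DMSO) for 5 h at 37 C. After the bla reporter read, CellTiter-Glo was added in the same wells and luminescence read after 30 min at room temperature.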

[7] = qHTS assay for small molecule activators of the heat shock response signaling pathway (AID 743210; active = well fitted activation curve with a large enough effect in the signal ratio in the repeat runs, with a control signal flat, not every such curve was filed as active; the % refers to the signal ratio; also: potency is read from the fitted curve at half-maximal effect;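 as to activation: HeLa cells with beta-lactamase reporter driven by heat shock elements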); settings: HeLa HSE-bla reporter, beta-lactamase ratio, 5 h; series mostly up to 62.6 µM
Outline: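 Quantitative high-throughput format using an engineered HeLa line in which heat shock response elements drive beta-lactamase; after 5 h with compound, cells received a B/G FRET substrate and fluorescence was read.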

[8] = qHTS assay to identify small molecule agonists of the peroxisome proliferator-activated receptor delta (PPARd) signaling pathway - cell viability counter screen (AID 743211); settings: PPARd-bla HEK293H viability, CellTiter-Glo luminescence, 17 h; series mostly up to 62.6 µM; also: nearly all actives have a fitted effect of over 55% in size; also: potency is read from the fitted curve at half-maximal effect
Outline: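 Read-out: CellTiter-Glo luminescence, 30 min RT, measured in the same wells as the beta-lactamase reporter. Cells: GeneBLAzer PPAR delta UAS-bla HEK293H, 3000 cells/well, compound exposure 17 h at 37C.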

[9] = molecular target: Peroxisome proliferator-activated receptor gamma (Homo sapiens) (UniProt P37231); assay: qHTS assay to identify small molecule antagonists of the peroxisome proliferator-activated receptor gamma (PPARg) signaling pathway (AID 743191; calls by dose curve; also: nearly all actives have a fitted effect of over 30% in size; also: potency is read from the fitted curve at half-maximal effect); settings: HEK293H PPARg-UAS-bla, beta-lactamase ratio, antagonist, 17 h; series mostly up to 62.6 µM
Outline: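 GeneBLAzer PPARg UAS-bla HEK293H cells, 5 h post-plating, exposed to compounds 17 h at 37C. LiveBLAzer B/G FRET substrate added for 1 h at room temperature; beta-lactamase reporter read by fluorescence intensity.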

[10] = molecular target: Peroxisome proliferator-activated receptor gamma (Homo sapiens) (UniProt P37231); assay: qHTS assay to identify small molecule agonists of the peroxisome proliferator-activated receptor gamma (PPARg) signaling pathway (AID 743094; active = well fitted activation curve with a large enough effect in the signal ratio in the repeat runs, not every such curve was filed as active; the % refers to the signal ratio); settings: HEK293H PPARg-UAS-bla, beta-lactamase FRET ratio, 17 h; series mostly up to 57 µM
Outline: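 GeneBLAzer PPARg UAS-bla HEK293H cells were plated, rested 5 h, then exposed to compounds for 17 h at 37C. Beta-lactamase activity was read by LiveBLAzer B/G FRET substrate fluorescence after 1 h at room temperature.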

Measured: Potency

Chain of Aryl hydrocarbon receptor (Homo sapiens) (P35869 whole entry, looked up): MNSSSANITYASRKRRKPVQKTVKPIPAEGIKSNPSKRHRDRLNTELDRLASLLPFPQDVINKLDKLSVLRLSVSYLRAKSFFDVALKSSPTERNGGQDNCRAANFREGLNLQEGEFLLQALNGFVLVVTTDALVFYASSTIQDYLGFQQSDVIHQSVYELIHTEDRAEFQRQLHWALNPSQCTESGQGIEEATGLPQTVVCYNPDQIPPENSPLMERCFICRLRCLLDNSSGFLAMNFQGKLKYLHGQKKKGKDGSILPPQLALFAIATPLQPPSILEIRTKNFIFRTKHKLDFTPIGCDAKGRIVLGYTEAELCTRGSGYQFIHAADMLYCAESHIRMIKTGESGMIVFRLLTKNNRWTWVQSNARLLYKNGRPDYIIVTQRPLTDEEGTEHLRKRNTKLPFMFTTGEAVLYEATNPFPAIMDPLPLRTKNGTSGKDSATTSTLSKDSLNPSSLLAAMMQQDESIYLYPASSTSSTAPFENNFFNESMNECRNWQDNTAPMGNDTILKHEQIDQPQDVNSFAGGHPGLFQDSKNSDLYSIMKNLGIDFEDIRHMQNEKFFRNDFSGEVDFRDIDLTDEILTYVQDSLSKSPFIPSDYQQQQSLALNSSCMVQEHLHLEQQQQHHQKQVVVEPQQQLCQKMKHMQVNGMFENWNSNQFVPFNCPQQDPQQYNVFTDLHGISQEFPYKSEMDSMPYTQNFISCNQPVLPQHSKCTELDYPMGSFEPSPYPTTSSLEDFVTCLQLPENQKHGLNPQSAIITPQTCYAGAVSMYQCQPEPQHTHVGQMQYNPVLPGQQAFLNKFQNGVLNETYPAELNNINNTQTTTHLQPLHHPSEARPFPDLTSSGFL
Chain of Peroxisome proliferator-activated receptor gamma (Homo sapiens) (P37231 whole entry, looked up): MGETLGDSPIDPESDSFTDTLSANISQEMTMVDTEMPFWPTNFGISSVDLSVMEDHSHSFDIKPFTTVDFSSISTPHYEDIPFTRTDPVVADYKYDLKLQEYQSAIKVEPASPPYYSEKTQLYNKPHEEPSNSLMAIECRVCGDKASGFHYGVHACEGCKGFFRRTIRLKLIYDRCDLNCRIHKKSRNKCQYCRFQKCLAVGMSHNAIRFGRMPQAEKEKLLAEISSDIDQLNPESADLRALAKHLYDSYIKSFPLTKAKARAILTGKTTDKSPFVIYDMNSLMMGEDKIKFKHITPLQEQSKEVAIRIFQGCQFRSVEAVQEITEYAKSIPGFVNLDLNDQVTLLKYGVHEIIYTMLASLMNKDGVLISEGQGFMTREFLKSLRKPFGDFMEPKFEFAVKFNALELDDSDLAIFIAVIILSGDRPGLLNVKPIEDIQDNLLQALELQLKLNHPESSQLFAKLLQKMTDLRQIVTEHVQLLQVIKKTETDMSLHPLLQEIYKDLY

CCC(C)(C)c1ccc(O)cc1
49.5 µM (active) and inactive: [8]
not listed: [9] | [10]
inactive: all other assays above

CN(C)C(=O)Nc1ccc(Cl)cc1
not listed: [9] | [10]
inactive: all other assays above

CC(C)C(=O)OCC(C)(C)C(OC(=O)C(C)C)C(C)C (stereo not given)
active: [3] 35 µM [setting not given]
24.8 µM (active) and inactive: [6]
not listed: [9] | [10]
inactive: all other assays above

Nc1c(Cl)cc([N+](=O)[O-])cc1Cl
not listed: [10]
inactive: all other assays above

NNC(N)=S
40.4 µM (active) and inactive: [6]
inactive and 19.3 µM (active): [1]
inactive: [2] | [3] | [5]

CCC(CC)Nc1c([N+](=O)[O-])cc(C)c(C)c1[N+](=O)[O-]
not listed: [9] | [10]
inactive: all other assays above

N#CC(Br)Br
not listed: [4] | [9]
inactive: all other assays above

N[C@@H](Cc1ccc(N(CCCl)CCCl)cc1)C(=O)O
not listed: [8] | [10]
inactive: all other assays above

CNC(=O)N(C)c1nnc(C(C)(C)C)s1
not listed: [9] | [10]
inactive: all other assays above

CCC(C)(c1ccc(O)cc1)c1ccc(O)cc1
54.9 µM (active) and inactive: [8]
inactive: [1] | [2] | [3] | [5] | [6]
active: [9] 30.9 µM and 38.9 µM

COC(=O)c1sccc1S(=O)(=O)NC(=O)Nc1nc(C)nc(OC)n1
not listed: [3] | [8] | [9]
inactive: all other assays above

Nc1cccnc1
not listed: [9] | [10]
inactive: all other assays above

CCOc1cc(Oc2ccc(C(F)(F)F)cc2Cl)ccc1[N+](=O)[O-]
not listed: [4] | [10]
inactive: all other assays above

CC1(C)C(C=C(Cl)Cl)C1C(=O)OC(C#N)c1cccc(Oc2ccccc2)c1 (stereo not given)
not listed: [4] | [10]
inactive: all other assays above

CCN(CC)C(=O)SCc1ccc(Cl)cc1
not listed: [10]
inactive: all other assays above

Oc1cc(Cl)ccc1Cl
not listed: [4] | [9]
inactive: all other assays above

CCOC(=O)C(C)OC(=O)c1cc(Oc2ccc(C(F)(F)F)cc2Cl)ccc1[N+](=O)[O-] (stereo not given)
inactive: [1] | [2] | [3] | [5] | [6]

CC(C)(OOC(C)(C)c1ccccc1)c1ccccc1
48.3 µM (active) and inactive: [6]
inactive: [1] | [2] | [3] | [5] | [7]

Cc1ccc(OP(=O)(Oc2ccc(C)cc2)Oc2ccc(C)cc2)cc1
not listed: [9] | [10]
inactive: all other assays above

O=[N+]([O-])c1c(Cl)c(Cl)c(Cl)c(Cl)c1Cl
active: [5] 19.3 µM
not listed: [4] | [9]
inactive: all other assays above

CCOCN(C(=O)CCl)c1c(C)cccc1CC
active: [5] 14.5 µM and 21.7 µM
inactive: [1] | [2] | [3]

c1ccc(P(c2ccccc2)c2ccccc2)cc1
inactive and 3.34 µM (active): [7]
inactive: [1] | [2] | [3] | [5] | [6]

Oc1ccc(-c2ccccc2)cc1
not listed: [4] | [7] | [9]
inactive: all other assays above

Oc1c(Cl)c(Cl)c(Cl)c(Cl)c1Cl
inactive: [2] | [6] | [7]
active: [1] 3.37 µM | [9] 3.4 µM

O=C1C=CC(=O)C=C1
inactive: [1] | [2] | [10] | [5] | [6] | [7]
